Among the data in PubChem BioAssay (NCI) are growth values, retold here.

Each structure is given as a SMILES string. The panel holds about 83,000 compounds, 20% with a hit somewhere; the sample as a whole holds those more often.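 Values shown are percent growth following 48 h exposure of cells in 96-well plates to a single concentration of compound; below 10 was considered active.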 A number with no mark means an inactive call. Activity calls are given as the source filed them.

This assay deals with NCI-H460 lung. In words: NCI-60 one-dose screen, 48 h (100 = growth as untreated, 0 = no growth, -100 = all killed). To be noted: 10 µM.
Turning to `Clc1cc2c(c(CSc3nc4ccccc4n4cccc34)c1)OCOC2`, the growth is 66.6%.

As to `O=C1NC(=O)c2ncccc21`, the growth is 111%.

For the compound `NC1=NC(=O)C(c2ccccc2)(c2ccccc2)S1`, the growth is 113%.

`Cn1c([N+](=O)[O-])cnc1/C=C1\Oc2cc(Cl)ccc2C1=O`: the growth was -32.1% (active).

As to `c1ccc(C(NC2CC3CCC2C3)c2ccccc2)cc1` (configuration not stated), the growth was 105%.

Turning to `COc1cc(/C=C2\Oc3cc(OCC(=O)c4ccccc4)ccc3C2=O)cc(OC)c1OC`, the growth is 93%.

Consider `CC1(C)Cc2c(sc3ncn4nc(-c5ccc(O)cc5)nc4c23)CO1`, for which the growth is 63.2%.

With `O=C(N/N=C/c1cc2ccccc2c2ccccc12)c1cc(O)c(O)c(O)c1`, the growth was 88.1%.

Consider `CCOC(=O)c1ccoc1`, for which the growth is 101%.

`O=[P@@]1(c2ccccc2)O[C@H](COCc2ccccc2)[C@@H](OCc2ccccc2)[C@H](OCc2ccccc2)[C@H]1O`: the growth was 74.7%.

Take `CN(C)CCN1C(=O)c2cccc3c(-c4ccc5ncn(C6CCCCC6)c5c4)ccc(c23)C1=O`: the growth is 1.4% (active).

Consider `CN(C)c1ccc(N=C2C=CC(=O)c3ccccc32)cc1`, for which the growth is 15.3%.

For `CC(=O)CSC(C)=O`, the growth is 103%.

Regarding `COc1ccc(Nc2ccnc(NCCNc3ccnc4cc(Cl)ccc34)n2)cc1`, the growth is 47.4%.

Turning to `N=C(N)c1ccc(-c2ccc(-c3cccs3)s2)cc1`, the growth was -72.4% (active).

As to `CC(C)(Cl)CCC1=C(Cl)C(=O)c2ccccc2C1=O`, the growth is 65.6%.

As to `CCOCCOCCOCCOCCOCCOCCOCCOCCOCCO` (tested in a mixture with another compound), the growth is 12.9%.
